hcDAF-12 act: activates DAF-12 receptor from parasite H. contortus | 370,000 tested, 1.4% active | activation, % at 6.8 µM | HEK293 hcDAF-12 lit1-tk-luc reporter, luminescence; 0% DMSO, 100% Δ7-dafachronic acid;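 active = activation above the mean of all tested compounds plus 3 SD, cut at about 5.5% in these data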;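 also: 100% = response to 3 µM Δ7-dafachronic acid high control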
ssDAF12 agonist: activates DAF-12 receptor from parasite S. stercoralis; HEK293 ssDAF-12/GRIP1 lit1-tk-luc reporter, luminescence; % of 3 µM dafachronic acid response; activation, % at 6.8 µM; 370,000 tested, 1% active; AID 652126;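 active = activation above the mean over all tested compounds plus 3 SD, cut at about 0.9% in these data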;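 also: 0% = DMSO-only wells and 100% = 3 µM delta7-dafachronic acid wells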
DAX1 inh-1: inhibitors of human orphan nuclear receptor DAX1 (NR0B1). P51843. HEK293 Gal4-DAX1 luciferase reporter, luminescence. inhibition, % at 6.75 µM. 340,000 tested, 0.99% active. AID 504766;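 active = inhibition above the mean over all tested compounds plus 3 SD, cut at about 4.2% in these data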;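 also: 0% = DAX1-transfected cells with DMSO and 100% = empty-vector control cells with DMSO; inhibition shows as a rise in luminescence from relieved DAX1 repression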
Target sequence (P51843 207-470 limits assumed): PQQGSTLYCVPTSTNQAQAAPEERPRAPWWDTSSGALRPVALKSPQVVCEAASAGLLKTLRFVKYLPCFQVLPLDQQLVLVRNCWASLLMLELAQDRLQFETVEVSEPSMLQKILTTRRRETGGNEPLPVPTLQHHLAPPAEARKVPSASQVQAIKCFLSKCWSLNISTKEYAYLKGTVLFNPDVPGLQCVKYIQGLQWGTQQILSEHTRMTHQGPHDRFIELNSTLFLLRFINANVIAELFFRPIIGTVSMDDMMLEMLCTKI
DAX1 inh-2: inhibitors of DAX1 repression of SF-1 activated StAR promoter. HEK293T StAR-luciferase reporter, SF-1/DAX-1 repression relief. inhibition, % at 6.8 µM. 370,000 tested, 1.1% active. AID 652010;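 active = inhibition above the mean over all tested compounds plus 3 SD, cut at about 3.6% in these data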;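 also: 0% = DAX-1 cells with DMSO and 100% = cells lacking DAX-1 with DMSO; higher inhibition means more luminescence from relief of DAX-1 repression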
AHR act: human AHR activation. AHR-responsive luciferase reporter cells, luminescence. P35869. activation, % at 5 µM. 320,000 tested, 2.5% active; in the data active = activation above about 47%;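 also: 0% = vehicle wells and 100% = reference agonist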
hgDAF-12 ag: activates the H. glycines DAF-12 receptor ligand-binding domain; HEK293 GAL4-hgDAF12 UAS-luciferase reporter, agonist luminescence; normalized to butyrate control; activation, % at 6.8 µM; 370,000 tested, 1.8% active; AID 687014;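 active = activation above a cutoff set at the mean of all screened compounds plus 3 SD, cut at about 10% in these data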;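 also: 0% = DMSO wells and 100% = sodium butyrate wells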
LXR ag: counter-screen for hcDAF-12 agonists: agonists of human LXR-beta. 3,400 tested, under 10 active. AID 743027. activation, % at 6.8 µM. HEK293 Gal4-LXR tk-luc reporter, luminescence, 24 h; normalized: DMSO 0%, positive control 100%. shares compounds with hcDAF-12 act;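 active = mean percent activation of the reporter above a cutoff set as the average over tested compounds plus their standard deviation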
hcDAF12 conf: hcDAF-12 agonism, confirmation assay; 3,400 tested, 61% active; shares compounds with hcDAF-12 act; AID 743032; activation, % at 6.8 µM; HEK293 hcDAF-12 lit1-tk-luc reporter, luminescence; % of Δ7-dafachronic acid response;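 active = mean activation across triplicate tests above the threshold derived from the earlier primary screen, cut at about 5.5% in these data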;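 also: 0% = DMSO only wells and 100% = 3 µM Δ7-dafachronic acid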
hgDAF12 ag: confirmation of H. glycines DAF-12 agonists; shares compounds with hgDAF-12 ag; HEK293 GAL4-hgDAF12 luciferase reporter, agonist mode; percent of butyrate response; activation, % at 6.8 µM; 3,300 tested, 80% active; AID 743050;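 active = mean activation over triplicate wells above the hit cutoff derived from the earlier primary screen, cut at about 11% in these data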;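 also: 0% = DMSO low control and 100% = 2 mM sodium butyrate high control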
LXRb DAF12 ctr: activates human LXR-beta, counter-screen for DAF-12 agonists. HEK293 Gal4-LXR luciferase reporter, 24 h. shares compounds with hgDAF-12 ag. AID 743051. 3,300 tested, under 10 active. activation, % at 6.8 µM;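 active = mean activation of the triplicate above a set limit carried over from the primary screen, none filed active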
An asterisk follows results filed as active; nt = no result given. The list is not random: actives were taken first. Their share in the collection is about 5.7%.

SMILES	hcDAF-12 act	ssDAF12 agonist	DAX1 inh-1	DAX1 inh-2	AHR act	hgDAF-12 ag	LXR ag	hcDAF12 conf	hgDAF12 ag	LXRb DAF12 ctr
CC(=O)Nc1ccc2nc(NC(=O)c3cccs3)sc2c1	6.7*	1.8*	3	4.2*	58*	21*	1	9.2*	13*	1
CCOC(=O)c1c(C)oc2c1c(C(c1ccncc1)N1CCOCC1)c(O)c1ccccc12 (configuration not stated)	0	0	nt	0	10	3	nt	nt	nt	nt
CC(C)C(=O)N/N=C/c1ccc(OCc2ccccc2)cc1	0	-1	0	-1	7	5	nt	nt	nt	nt
COc1cc(C(C)=O)ccc1OCC(=O)Nc1cc(Cl)ccc1-n1cncn1	0	-1	0	2	nt	-2	nt	nt	nt	nt
COc1ccc(-c2cc3ccc(OC)cc3cn2)cc1	9.9*	1.1*	1	4.2*	44	21*	2	12*	18*	1
Cn1c2ccc(F)cc2c2nnc(SCCN3CCCCC3)nc21	8.2*	1.1*	2	1	nt	5	0	6.9*	nt	nt
Nn1c(SCc2cn3ccsc3n2)nnc1-c1ccncc1	-1	-1	0	-1	1	0	nt	nt	nt	nt
CC1CCCC(NC(=O)COC(=O)C2=COCCO2)C1C (configuration not stated)	-2	-1	1	0	nt	0	nt	nt	nt	nt
Cc1ccc2nc(-c3ccc(NC(=O)CCS(=O)(=O)c4ccccc4)cc3)sc2c1	8.9*	1.5*	-5	1	-13	18*	1	7.6*	13*	1
CC(=O)Nc1ccc(NC(=O)CSc2nnc(NC(=O)c3ccccc3F)s2)cc1	7.1*	0	1	3	nt	17*	1	7.2*	13*	0
COCC(=O)N(C)[C@H]1C[C@H]2c3[nH]c4ccccc4c3CCN2C(=O)[C@H]1[C@H](C)O	0	0	1	0	nt	3	nt	nt	nt	nt
COc1cc(/C=C2\C(=N)N3N=C(C(C)C)SC3=NC2=O)ccc1OCCOc1ccc(NC(C)=O)cc1	-1	0	0	0	3	-4	nt	nt	nt	nt
Cc1cccc(NC(=O)c2ccccn2)c1C	-2	-1	2	2	-1	7	nt	nt	nt	nt
CCCCC(=O)Nc1ccc(C(=O)OC2CCCCC2)cc1	-2	-1	-1	0	2	1	nt	nt	nt	nt
Oc1ccc(C=NNc2nc3ccccc3s2)c(O)c1	9.6*	1.8*	3	2	nt	13*	2	5	11*	1
COc1ccc2cc(-c3ccccc3F)ncc2c1	11*	1.1*	2	3	6	16*	2	11*	24*	2
CCC(=O)NC1=C(Nc2ccc(N)cc2)C(=O)c2ccccc2C1=O	7.9*	1	3	2	55*	13*	1	8.0*	11*	1
CN(C)c1cccc(-c2cnc(N3CCC(C(N)=O)CC3)s2)c1	6.7*	1.8*	nt	nt	nt	17*	2	6.0*	19*	1
Cc1cc(NC(=O)c2ccc(C(C)(C)C)cc2)no1	7.2*	0	2	3	nt	15*	2	5.6*	21*	1
c1ccc(COc2ccc(Oc3nc(N4CCCCC4)nc(N4CCOCC4)n3)nn2)cc1	-2	-1	-1	-1	0	-3	nt	nt	nt	nt
CC1=CN2C(=NC(=O)CC2(C)C(=O)N(CC(=O)NC2CCCC2)c2cc(C)cc(C)c2)C=C1 (configuration not stated)	1	-1	2	1	-2	0	nt	nt	nt	nt
COc1nc(C)ccc1-c1noc(-c2cccs2)n1	8.4*	0	nt	3	14	14*	1	6.2*	16*	1
CCOc1ccc(C=Nc2cccc3ncccc23)cc1	9.2*	0	2	-1	32	0	0	4	nt	nt
CCc1nc2c(OCc3ccc(C(=O)N(C)C)cc3)cccn2c1N(C)C(=O)Nc1ccccc1OC	-1	-2	nt	1	nt	-2	nt	nt	nt	nt
COc1ccc(-c2cc(-c3ccccc3O)[nH]n2)cc1OC	7.9*	0	4	3.6*	10	16*	1	3	16*	1
SMILES	hcDAF-12 act	ssDAF12 agonist	DAX1 inh-1	DAX1 inh-2	AHR act	hgDAF-12 ag	LXR ag	hcDAF12 conf	hgDAF12 ag	LXRb DAF12 ctr
COc1cc2cnc(-c3ccsc3)c(-c3ccc(F)cc3)c2cc1OC	-2	-1	-1	0	1	0	nt	nt	nt	nt
CC1=NN(C(N)=S)C(=O)C1N=Nc1ccc(C)cc1C (configuration not stated)	12*	1.2*	nt	1	67*	11*	1	13*	nt	nt
O=C(CN1C(=O)C2(OCCO2)c2cc(Br)ccc21)NO	2	-1	-1	-1	1	-1	nt	nt	nt	nt
O=C(COc1ccc2ccccc2c1)Nc1nccs1	6.7*	0	-1	3.6*	14	19*	2	7.2*	18*	1
Cn1cc(/C=C/C(=O)c2ccccc2)c2ccccc21	12*	1.4*	-1	2	45	14*	2	13*	22*	1
CCCCN(C)C(=O)c1cc2cc3ccc(OC)cc3nc2s1	7.0*	0	-1	3	-6	17*	1	7.1*	16*	1
O=C(Cn1nnc(-c2ccccc2NC(=O)c2ccccc2F)n1)NCc1ccco1	-1	-1	0	0	0	1	nt	nt	nt	nt
Cc1cc(C)cc(-n2nc(C)cc2N)c1	-1	-2	-1	-1	2	-1	nt	nt	nt	nt
Cc1cc2nc(-c3ccc[nH]c3=O)[nH]c2cc1C	7.6*	1.2*	-5	3	1	15*	2	7.9*	12*	1
COc1ccccc1/C=C/C(=O)c1ccc(NC(C)=O)cc1	-1	-2	-3	-2	12	-2	nt	nt	nt	nt
O=C(NC1=NCCS1)c1ccc(Cl)c(Cl)c1	9.2*	1	5.4*	3	0	20*	1	7.5*	18*	1
CN(C)C(CNC(=O)C1CCN(S(=O)(=O)c2ccccc2)CC1)c1ccccc1 (configuration not stated)	-1	0	0	0	2	4	nt	nt	nt	nt

Screening results: PubChem, The Scripps Research Institute Molecular Screening Center
